Test results as given in PubChem BioAssay (NCATS).
Inconclusive results are not listed. Active and inactive are the calls of the source. Unless noted, calls come from the whole dose curve; as a rule, active = well fitted curve in the direction sought with a large enough effect; inconclusive = small, poorly fitted or top-dose-only effect, or another doubt; inactive = no such curve, though single readings can be large; an effect the other way counts as inactive or inconclusive.

Key:
[1] = Identifying Small Molecule Inhibitors of Pancreatic Cancer Stem Cells (SN12C, Adherent) (AID 1259358);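 note: cell survival measured after 48 h of compound exposure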; note: potency is the fitted concentration of half-maximal effect
Procedure, shortened: (§1)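 Pre-formed 14-day tumor spheroids or adherent cells dosed and incubated 48 h, 37C, 5% CO2. Viability assessed by CellTiter-Glo.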

[2] = Identifying Small Molecule Inhibitors of Pancreatic Cancer Stem Cells (A278, Adherent) (AID 1259361); note: nearly all actives have a fitted effect of over 35% in size
Procedure, shortened: as §1

[3] = Identifying Small Molecule Inhibitors of Pancreatic Cancer Stem Cells (Panc1, Adherent) (AID 1259362); settings: Potency: viability; note: potency is the fitted concentration of half-maximal effect
Procedure, shortened: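 Spheroids grown 14 days in stem cell media on hydrogel-coated nonadherent plates; 2D lines seeded directly. Compounds added after 4 h attachment, 48 h at 37C, 5% CO2; CellTiter-Glo luminescence normalized to DMSO (no inhibition) and no-cell wells (full inhibition).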

[4] = P-glycoprotein substrates identified in KB-3-1 adenocarcinoma cell line, qHTS therapeutic library screen (AID 1346986); note: nearly all actives have a fitted effect of over 60% in size;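 note: potency is the fitted concentration of half-maximal effect; potency is for cytotoxicity meaning loss of cell viability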
Procedure, shortened: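 Cells seeded 500/well in DMEM/10% FCS; compounds pinned in dose-response; 72 h incubation; CellTiter-Glo added, 5 min, luminescence. KB-8-5-11 run ±tariquidar to test reversal of P-gp resistance.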

[5] = P-glycoprotein substrates identified in KB-8-5-11 adenocarcinoma cell line, qHTS therapeutic library screen (AID 1346987); note: nearly all actives have a fitted effect of over 65% in size; note: potency is the fitted concentration of half-maximal effect
Procedure, shortened: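 KB-8-5-11, a colchicine-selected P-gp-overexpressing KB-3-1 subline, was grown without colchicine for the assay. Cells were seeded at 500 cells/well, dosed in concentration-response and incubated 72 h at 37 degree C, 5% CO2. Viability was read by CellTiter-Glo luminescence.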

[6] = Natriuretic polypeptide receptor (hNpr1) antagonism - Pilot counterscreen GloSensor control cell line (AID 1347045; calls by dose curve; note: series mostly up to about 38 µM)
Procedure, shortened: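 HEK293 cGMP GloSensor cells preloaded 2 h with 2% GloSensor reagent, then compound 30 min before baseline luminescence read. Stimulated with 50 uM sodium nitroprusside, 20 min at room temperature, then read again; counterscreen for Npr1 antagonism.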

[7] = target: Atrial natriuretic peptide receptor 2 (Homo sapiens) (UniProt P20594); experiment: Natriuretic polypeptide receptor (hNpr2) antagonism - Pilot subtype selectivity assay (AID 1347050; calls by dose curve)
Procedure, shortened: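 Pilot selectivity screen against hNpr2: HEK293 cGMP-sensor cells are treated with LOPAC1280 compounds, then with hNppC peptide at 1 nM final. The cGMP-driven luminescence change over 20 min at room temperature is the read-out.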

[8] = NS1 protein of Zika virus - qHTS assay to identify small molecule inhibitors in human HEK 293 cells (AID 1347053); note: nearly all actives have a fitted effect of over 55% in size; note: potency is the fitted concentration of half-maximal effect
Procedure, shortened: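 HEK 293 cells, seeded 20 h at 37 C, were pretreated with compound 1 h, then infected with ZIKV MR766 (MOI = 0.5) for 24 h. NS1 was read by TR-FRET with two anti-NS1 antibodies, normalized to uninfected and infected wells.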

[9] = target: Parathyroid hormone/parathyroid hormone-related peptide receptor (Homo sapiens) (UniProt Q03431); experiment: qHTS for PTHR1 Agonists: Optimization Screen against the NCGC LOPAC library (AID 1347079);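 note: GloSensor cAMP luminescence in HEK-293 GP2 cells expressing human PTHR1 with IBMX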
Procedure, shortened: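 Agonist readout: GloSensor cAMP luminescence, read after 15 min at room temperature. HEK-293-derived GP2 line carries PTHR1; compounds tested as a titration for 1 hr at 37C in presence of IBMX. M-PTH (1-15) served as control.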

[10] = qHTS of pediatric cancer cell lines to identify multiple opportunities for drug repurposing: Primary screen for TC32 cells (AID 1347089); note: nearly all actives have a fitted effect of over 60% in size; note: potency is the fitted concentration of half-maximal effect
Procedure, shortened: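 Luminescent CellTiter-Glo read-out of metabolically active TC32 cells after 48 h compound exposure. Primary: MIPE 11-point, 0.78 nM–46 µM; NPC 8-point, 0.59 nM–46 µM. Confirmatory: 11-point dilutions.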

[11] = qHTS of pediatric cancer cell lines to identify multiple opportunities for drug repurposing: Primary screen for SJ-GBM2 cells (AID 1347091); note: potency is the fitted concentration of half-maximal effect
Procedure, shortened: (§2)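 Cell viability, CellTiter-Glo luminescence; 500-1,000 cells/well, 8- or 11-point titration, 48 h compound exposure at 37 degrees C, 5% CO2. Controls: DMSO neutral, bortezomib 2.3 µM final as positive.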

[12] = qHTS of pediatric cancer cell lines to identify multiple opportunities for drug repurposing: Primary screen for DAOY cells (AID 1347090); note: nearly all actives have a fitted effect of over 55% in size; note: potency is the fitted concentration of half-maximal effect
Procedure, shortened: as §2

[13] = qHTS of pediatric cancer cell lines to identify multiple opportunities for drug repurposing: Primary screen for A673 cells (AID 1347092); note: nearly all actives have a fitted effect of over 45% in size; note: potency is the fitted concentration of half-maximal effect
Procedure, shortened: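 A673 cells (500-1,000 cells/well in growth media) were pre-incubated 5 h at 37 degrees C, then exposed to compounds for 48 h. Viability was read as CellTiter-Glo luminescence; concentration-response curves came directly from the primary screen.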

[14] = Identifying Small Molecule Inhibitors of Pancreatic Cancer Stem Cells (SN12C, Spheroid) (AID 1259360); settings: Potency: SN12C spheroid viability; note: potency is the fitted concentration of half-maximal effect
Procedure, shortened: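 Cytotoxicity read by CellTiter-Glo luminescence after 48 h compound exposure at 37C; percent activity scaled between DMSO-treated cells and cell-free wells. Spheroid formats used cells pre-formed 14 days in stem cell media on hydrogel.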

[15] = Identifying Small Molecule Inhibitors of Pancreatic Cancer Stem Cells (Panc1, Spheroid) (AID 1259359);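 note: compound exposure lasted 48 h before reading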
Procedure, shortened: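 Endpoint: ATP-based luminescence, 48 h drug exposure. Bortezomib at 9.2 uM final as full-kill control; DMSO vehicle as negative control; activity normalized between vehicle and cell-free wells.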

[16] = target: Atrial natriuretic peptide receptor 1 (Homo sapiens) (UniProt P16066); experiment: Natriuretic polypeptide receptor (hNpr1) antagonism - Pilot screen (AID 1347049; calls by dose curve;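 note: agonist-evoked cGMP luminescence read 20 min after hNppA addition; series mostly up to about 58 µM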)
Procedure, shortened: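 Readout is cGMP-driven firefly luciferase luminescence in HEK293 cells carrying hNpr1 and a PDE5-domain GloSensor, read before and 20 min after 0.1 nM hNppA stimulation. Cells had 2% substrate reagent for 2 h and test compound for 30 min.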

Atrial natriuretic peptide receptor 2 (Homo sapiens), sequence (P20594 whole entry, looked up): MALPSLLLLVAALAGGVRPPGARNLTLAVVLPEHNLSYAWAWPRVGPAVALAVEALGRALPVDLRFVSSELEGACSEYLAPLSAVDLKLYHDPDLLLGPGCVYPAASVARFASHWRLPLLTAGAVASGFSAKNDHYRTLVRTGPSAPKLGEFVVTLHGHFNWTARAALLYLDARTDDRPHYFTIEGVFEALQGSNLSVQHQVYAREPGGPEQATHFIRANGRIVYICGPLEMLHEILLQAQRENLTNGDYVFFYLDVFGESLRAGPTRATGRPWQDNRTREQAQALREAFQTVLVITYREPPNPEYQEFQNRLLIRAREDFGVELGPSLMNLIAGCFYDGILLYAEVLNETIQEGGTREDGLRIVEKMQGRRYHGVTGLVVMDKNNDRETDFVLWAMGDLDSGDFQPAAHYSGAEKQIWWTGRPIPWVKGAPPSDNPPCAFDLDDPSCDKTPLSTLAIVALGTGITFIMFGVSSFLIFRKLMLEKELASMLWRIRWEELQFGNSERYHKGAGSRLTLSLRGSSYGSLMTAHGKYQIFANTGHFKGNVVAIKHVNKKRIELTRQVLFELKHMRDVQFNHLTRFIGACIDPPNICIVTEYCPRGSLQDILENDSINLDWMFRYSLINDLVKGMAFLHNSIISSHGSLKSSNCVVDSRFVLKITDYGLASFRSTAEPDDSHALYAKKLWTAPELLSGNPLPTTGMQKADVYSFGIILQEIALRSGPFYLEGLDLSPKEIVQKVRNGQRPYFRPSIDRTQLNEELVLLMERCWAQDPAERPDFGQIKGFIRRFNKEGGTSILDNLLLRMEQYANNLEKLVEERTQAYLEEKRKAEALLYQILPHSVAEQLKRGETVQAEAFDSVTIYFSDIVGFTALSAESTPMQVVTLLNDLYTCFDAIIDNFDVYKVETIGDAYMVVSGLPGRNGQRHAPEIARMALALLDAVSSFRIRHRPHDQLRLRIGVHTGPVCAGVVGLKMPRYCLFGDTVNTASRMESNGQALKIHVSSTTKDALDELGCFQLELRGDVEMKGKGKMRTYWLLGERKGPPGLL
Atrial natriuretic peptide receptor 1 (Homo sapiens), sequence (P16066 whole entry, looked up): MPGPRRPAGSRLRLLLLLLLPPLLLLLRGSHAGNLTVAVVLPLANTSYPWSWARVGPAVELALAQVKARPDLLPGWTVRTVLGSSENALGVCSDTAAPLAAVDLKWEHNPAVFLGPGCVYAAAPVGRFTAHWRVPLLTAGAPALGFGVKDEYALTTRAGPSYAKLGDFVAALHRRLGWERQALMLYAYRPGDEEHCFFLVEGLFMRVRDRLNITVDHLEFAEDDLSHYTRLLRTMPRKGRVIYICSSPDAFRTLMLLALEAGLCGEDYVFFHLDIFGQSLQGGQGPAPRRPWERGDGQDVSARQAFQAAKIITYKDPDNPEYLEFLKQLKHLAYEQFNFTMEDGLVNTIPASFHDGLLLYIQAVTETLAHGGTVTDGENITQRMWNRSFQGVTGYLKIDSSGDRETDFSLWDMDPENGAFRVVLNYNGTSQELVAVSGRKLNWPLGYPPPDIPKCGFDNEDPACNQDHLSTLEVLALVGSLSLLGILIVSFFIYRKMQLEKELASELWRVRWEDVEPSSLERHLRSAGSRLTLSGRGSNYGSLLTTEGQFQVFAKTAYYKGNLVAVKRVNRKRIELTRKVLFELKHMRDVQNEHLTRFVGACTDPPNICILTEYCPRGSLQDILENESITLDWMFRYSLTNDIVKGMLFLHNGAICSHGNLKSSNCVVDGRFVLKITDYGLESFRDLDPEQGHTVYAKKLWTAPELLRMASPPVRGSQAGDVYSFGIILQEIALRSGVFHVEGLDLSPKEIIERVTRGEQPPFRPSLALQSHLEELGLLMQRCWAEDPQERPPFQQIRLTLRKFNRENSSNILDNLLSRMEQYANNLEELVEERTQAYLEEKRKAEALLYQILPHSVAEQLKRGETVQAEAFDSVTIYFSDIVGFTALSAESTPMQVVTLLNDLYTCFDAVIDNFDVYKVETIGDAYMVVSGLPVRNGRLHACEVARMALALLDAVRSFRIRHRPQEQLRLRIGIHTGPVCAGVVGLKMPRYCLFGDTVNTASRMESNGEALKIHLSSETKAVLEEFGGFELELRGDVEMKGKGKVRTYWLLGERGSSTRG
Parathyroid hormone/parathyroid hormone-related peptide receptor (Homo sapiens), sequence (Q03431 whole entry, looked up): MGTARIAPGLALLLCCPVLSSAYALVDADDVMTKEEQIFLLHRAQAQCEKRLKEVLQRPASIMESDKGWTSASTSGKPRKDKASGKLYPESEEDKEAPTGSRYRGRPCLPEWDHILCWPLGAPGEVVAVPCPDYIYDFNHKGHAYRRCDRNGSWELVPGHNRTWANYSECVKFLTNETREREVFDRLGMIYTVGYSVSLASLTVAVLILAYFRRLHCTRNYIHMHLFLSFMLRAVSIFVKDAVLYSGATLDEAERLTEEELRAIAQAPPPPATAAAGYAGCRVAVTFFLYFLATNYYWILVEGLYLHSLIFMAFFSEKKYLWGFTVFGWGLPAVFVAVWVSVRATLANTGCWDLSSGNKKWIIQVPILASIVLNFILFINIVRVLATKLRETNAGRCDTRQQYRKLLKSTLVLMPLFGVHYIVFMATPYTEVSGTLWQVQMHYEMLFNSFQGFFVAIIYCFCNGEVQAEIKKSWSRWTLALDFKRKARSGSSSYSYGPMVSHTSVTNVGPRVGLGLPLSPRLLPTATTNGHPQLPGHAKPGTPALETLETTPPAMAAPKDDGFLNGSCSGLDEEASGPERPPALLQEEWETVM

Nc1ncnc2nc(-c3ccc(N4CCOCC4)nc3)cc(-c3cccc(Br)c3)c12
active: IC50 (viability decrease) [2] 26.4 µM
inactive: Potency [1] | Potency [3] | Potency [4] | Potency [5] | outcome [6] | Potency [7] | Potency [8] | outcome [9] | Potency [10] | Potency [11]

COc1c(Cl)cc2c([nH]c3cnccc32)c1NC(=O)c1cccnc1C
inactive: Potency [1] | IC50 (viability decrease) [2] | Potency [4] | Potency [5] | Potency [8]

Clc1ccc(Nc2nnc(Cc3ccncc3)c3ccccc23)cc1
inactive: Potency [1] | IC50 (viability decrease) [2] | Potency [5] | Potency [8] | Potency [10] | Potency [11]

Cc1cccc(-c2nn(C(=S)Nc3ccccc3)cc2-c2ccnc3ccccc23)n1
inactive: Potency [1] | Potency [3] | Potency [4] | Potency [5] | Potency [8] | Potency [10] | Potency [12] | Potency [13]

NC(=O)C1CCCc2c1[nH]c1ccc(Cl)cc21 (centres undefined)
active: Potency [13] 23.5 µM
inactive: Potency [1] | Potency [14] | Potency [3] | Potency [5] | Potency [8] | Potency [10] | Potency [12] | Potency [11]

COc1nc(-c2ccc3c(c2)OCO3)n(-c2ccc(NC(=O)CSc3ccccc3)cc2)n1
inactive: Potency [1] | Potency [14] | Potency [5] | Potency [8] | Potency [10] | Potency [12] | Potency [11]

C[C@]1(c2nc3c(C(N)=O)cccc3[nH]2)CCCN1
inactive: Potency [1] | Potency [5] | Potency [8] | Potency [10]
active: IC50 (viability decrease) [2] 18.7 µM

Cn1cc(-c2ccc3nnc(C(F)(F)c4ccc5ncccc5c4)n3n2)cn1
inactive: Potency [1] | IC50 (viability decrease) [2] | Potency [5] | Potency [8] | Potency [10] | Potency [12] | Potency [13]

CCOc1ccn(-c2ccc(F)cc2)c(=O)c1C(=O)Nc1ccc(Oc2ccnc(N)c2Cl)c(F)c1
active: Potency [1] 18.7 µM | Potency [3] 6.62 µM | Potency [5] 14.8 µM | Potency [11] 59 nM | Potency [13] 18.7 µM
inactive: Potency [8]

CC[C@@H](C)[C@H](NC(=O)[C@H](CC1CCCCC1)NC(=O)c1ccno1)C(=O)N1CCC2(CCc3ccccc32)CC1
active: Potency [14] 11.8 µM
inactive: Potency [1] | Potency [5] | Potency [8] | Potency [10] | Potency [12] | Potency [13]

Cc1c(CN2CCN(C(=O)C(C)C)CC2)sc2c(N3CCOCC3)nc(-c3cnc(N)nc3)nc12
active: Potency [1] 0.0935 µM | Potency [14] 0.166 µM | Potency [5] 0.0833 µM | Potency [10] 0.466 µM | Potency [12] 469 nM | Potency [11] 132 nM | Potency [13] 0.469 µM

Cc1c(C)c2c(c(C)c1O)CCC(C)(COc1ccc(CC3SC(=O)NC3=O)cc1)O2 (centres undefined)
inactive: Potency [1] | Potency [14] | Potency [3] | Potency [5] | Potency [8] | Potency [12] | Potency [11] | Potency [13]

COc1ccccc1-c1cccc(-c2c(O)c3cc(C#N)c(Cl)cc3[nH]c2=O)c1
inactive: Potency [1] | Potency [5] | Potency [8] | Potency [10] | Potency [12] | Potency [13]
active: Potency [3] 1.18 µM

CC(c1cc2ccccc2s1)N(O)C(N)=O (centres undefined)
inactive: Potency [1] | Potency [14] | Potency [5] | Potency [8] | Potency [10] | Potency [12] | Potency [11] | Potency [13]

CCn1c(-c2nonc2N)nc2cnc(Oc3cccc(NC(=O)c4ccc(OCCN5CCOCC5)cc4)c3)cc21
inactive: Potency [1] | Potency [3] | Potency [10]
active: Potency [4] 3.66 µM | Potency [5] 1.64 µM | Potency [8] 14.8 µM | Potency [11] 235 nM

CS(=O)(=O)c1ccc(C(=O)Nc2ccc(Cl)c(-c3ccccn3)c2)c(Cl)c1
inactive: Potency [1] | Potency [14] | Potency [5] | Potency [8] | Potency [10] | Potency [12] | Potency [11]

Cc1cc([C@@H](C)Nc2ccccc2C(=O)O)c2nc(N3CCOCC3)cc(=O)n2c1
inactive: Potency [8]
active: Potency [1] 9.35 µM | Potency [14] 14.8 µM | Potency [12] 679 nM | Potency [11] 13600 nM

Cc1ccccc1C(C(=O)NC1CCCC1)N(C(=O)Cn1cnc2ccccc21)c1cccc(F)c1 (centres undefined)
inactive: Potency [1] | Potency [14] | Potency [12] | Potency [11] | Potency [13]

CC1(C)Cc2c(-c3ccccc3)c(-c3ccc(Cl)cc3)c(CC(=O)O)n2C1
inactive: Potency [1] | Potency [14] | Potency [10]

O=C(Nc1ccc(F)c(C(F)(F)F)c1)Nc1nnc(-c2ccncc2)s1
active: IC50 (viability decrease) [2] 14.8 µM
inactive: Potency [1] | Potency [5] | Potency [8] | Potency [10] | Potency [11]

CC(=O)NC(C)c1ccc(Oc2ccc(OC(C)C)cc2)cc1 (centres undefined)
active: Potency [3] 4.69 µM | Potency [13] 23.5 µM
inactive: Potency [1] | Potency [14] | Potency [5] | Potency [8] | Potency [10]

COc1ccc(-c2oc3cc(OC)ccc3c2C(=O)c2ccc(C#N)cc2)cc1
inactive: Potency [1] | Potency [14] | Potency [4] | Potency [5] | Potency [8] | Potency [10]
active: Potency [11] 1180 nM | Potency [13] 0.0935 µM

CCCn1c(=O)c2[nH]c(C34CC5CC3C[C@@H](C5)C4)nc2n(CCC)c1=O
active: Potency [11] 16600 nM | Potency [13] 18.7 µM
inactive: Potency [1] | Potency [14] | Potency [5] | Potency [8] | Potency [10] | Potency [12]

CC1(C)CNc2cc(NC(=O)c3cccnc3NCc3ccncc3)ccc21
active: Potency [10] 26.2 µM | Potency [12] 1180 nM
inactive: Potency [1] | Potency [14] | Potency [5] | Potency [8]

CCc1ccc(CCOc2ccc(CC3SC(=O)NC3=O)cc2)nc1 (centres undefined)
inactive: Potency [1] | Potency [14] | Potency [5] | Potency [8] | Potency [10] | Potency [12] | Potency [11]

COc1ccc2nc(S(=O)Cc3ncc(C)c(OC)c3C)[nH]c2c1 (centres undefined)
inactive: Potency [1] | Potency [14] | Potency [5] | Potency [8] | Potency [10] | Potency [12] | Potency [11]

CCC(C)(C)C(=O)O[C@H]1C[C@@H](C)C=C2C=C[C@H](C)[C@H](CC[C@@H]3C[C@@H](O)CC(=O)O3)[C@H]21
inactive: Potency [15]

CNC[C@H](O)c1cccc(O)c1
inactive: outcome [16]
